Data from PubChem BioAssay AID1159580 (chemical genetic matrix, 2015).
Screen size: about 5,500 compounds; about 2,000 (36%) were called active. Roughly 18% stayed inconclusive and do not appear here. Rule as the data show it: active = normalized growth mostly below about 0.91 (no sharp cut-off); inconclusive = no clear call, values can overlap the other calls; inactive = mostly above about 0.92. The list shows a part of the results.

Assay: chemical genetic growth profiling, strain panel (AID 1159580);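 also: tested at 20 µM; growth read once vehicle control cultures reached saturation at 30 °C; 1 = growth at the plate median or of vehicle wells; lower values mean less growth of the strain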
Details: growth OD

Measured: normalized growth

CO[C@H]1C[C@H](O[C@H]2[C@H](C)[C@@H](OC3O[C@H](C)C[C@H](N(C)C)[C@H]3OC(C)=O)[C@@H](C)C[C@]3(CO3)C(=O)[C@H](C)[C@@H](OC(C)=O)[C@@H](C)[C@@H](C)OC(=O)[C@@H]2C)O[C@@H](C)[C@@H]1OC(C)=O (some centres undefined)
inactive: S. cerevisiae deletion strains, locus YKL009W, strain mrt4, hits give low values 0.977 | S. cerevisiae deletion strains, locus YKL068W, hits give low values 0.995 | S. cerevisiae deletion strains, locus YKL085W, strain MDH1 (second series), hits give low values 0.989 | S. cerevisiae deletion strains, locus YKL085W, strain MDH1, hits give low values 0.989 | S. cerevisiae deletion strains, locus YKL160W, strain elf1, hits give low values 0.984 | S. cerevisiae deletion strains, locus YKL190W, strain CNB1, hits give low values 1 | S. cerevisiae deletion strains, locus YKR001C, strain vps1, hits give low values 0.982 | S. cerevisiae deletion strains, locus YKR026C, strain gcn3, hits give low values 0.982 | S. cerevisiae deletion strains, locus YKR091W, strain srl3, hits give low values 0.997 | S. cerevisiae deletion strains, locus YLL001W, strain dnm1, hits give low values 1.01 | S. cerevisiae deletion strains, locus YLL026W, hits give low values 1 | S. cerevisiae deletion strains, locus YLL041C, strain sdh2, hits give low values 1 | S. cerevisiae deletion strains, locus YLR027C, strain aat2, hits give low values 0.984 | S. cerevisiae deletion strains, locus YLR039C, strain RIC1, hits give low values 1.02 | S. cerevisiae deletion strains, locus YLR058C, strain SHM2, hits give low values 1.01 | S. cerevisiae deletion strains, locus YLR102C, strain apc9, hits give low values 0.989 | S. cerevisiae deletion strains, locus YLR113W, strain HOG1, hits give low values 0.978 | S. cerevisiae deletion strains, locus YLR221C, strain rsa3, hits give low values 0.99 | S. cerevisiae deletion strains, locus YLR258W, strain gsy2, hits give low values 0.997 | S. cerevisiae deletion strains, locus YLR262C, strain YPT6 (second series), hits give low values 0.983 | S. cerevisiae deletion strains, locus YLR262C, strain YPT6, hits give low values 1.02 | S. cerevisiae deletion strains, locus YLR268W, strain sec22, hits give low values 0.987 | S. cerevisiae deletion strains, locus YLR320W, strain mms22, hits give low values 0.993 | S. cerevisiae deletion strains, locus YLR330W, strain CHS5, hits give low values 1 | S. cerevisiae deletion strains, locus YLR342W, strain FKS1 (second series), hits give low values 0.983 | S. cerevisiae deletion strains, locus YLR342W, strain FKS1, hits give low values 0.982 | S. cerevisiae deletion strains, locus YLR357W, strain rsc2, hits give low values 0.997 | S. cerevisiae deletion strains, locus YLR370C, strain arc18, hits give low values 0.993 | S. cerevisiae deletion strains, locus YLR371W, strain rom2, hits give low values 0.983 | S. cerevisiae deletion strains, locus YLR384C, strain iki3, hits give low values 0.995 | S. cerevisiae deletion strains, locus YLR418C, strain cdc73, hits give low values 0.961 | S. cerevisiae deletion strains, locus YML016C, strain PPZ1, hits give low values 1.01 | S. cerevisiae deletion strains, locus YML032C, strain rad52, hits give low values 0.991 | S. cerevisiae deletion strains, locus YML120C, strain ndi1, hits give low values 0.989 | S. cerevisiae deletion strains, locus YML124C, strain tub3, hits give low values 0.985 | S. cerevisiae deletion strains, locus YMR058W, strain fet3, hits give low values 1 | S. cerevisiae deletion strains, locus YMR078C, strain ctf18, hits give low values 1 | S. cerevisiae deletion strains, locus YMR125W, strain sto1, hits give low values 0.975 | S. cerevisiae deletion strains, locus YMR129W, hits give low values 0.998 | S. cerevisiae deletion strains, locus YMR205C, strain PFK2, hits give low values 1.01 | S. cerevisiae deletion strains, locus YMR223W, strain ubp8, hits give low values 0.992 | S. cerevisiae deletion strains, locus YMR231W, strain pep5, hits give low values 0.997 | S. cerevisiae deletion strains, locus YMR263W, strain SAP30, hits give low values 1 | S. cerevisiae deletion strains, locus YMR307W, strain GAS1, hits give low values 0.962 | S. cerevisiae deletion strains, locus YNL067W, strain RPL9B, hits give low values 1.01 | S. cerevisiae deletion strains, locus YNL071W, strain lat1, hits give low values 0.975 | S. cerevisiae deletion strains, locus YNL183C, strain NPR1, hits give low values 0.932 | S. cerevisiae deletion strains, locus YNL209W, strain ssb2, hits give low values 0.99 | S. cerevisiae deletion strains, locus YNL233W, strain BNI4, hits give low values 1.02 | S. cerevisiae deletion strains, locus YNL248C, strain rpa49, hits give low values 1.01 | S. cerevisiae deletion strains, locus YNL250W, strain rad50, hits give low values 1.01 | S. cerevisiae deletion strains, locus YNL271C, strain bni1, hits give low values 0.985 | S. cerevisiae deletion strains, locus YNL298W, strain CLA4, hits give low values 0.969 | S. cerevisiae deletion strains, locus YNL307C, strain MCK1, hits give low values 0.987 | S. cerevisiae deletion strains, locus YNL322C, strain KRE1 (second series), hits give low values 0.992 | S. cerevisiae deletion strains, locus YNL322C, strain KRE1, hits give low values 1 | S. cerevisiae deletion strains, locus YNR049C, strain mso1, hits give low values 1 | S. cerevisiae deletion strains, locus YNR052C, strain pop2, hits give low values 0.998 | S. cerevisiae deletion strains, locus YOL006C, strain TOP1, hits give low values 1 | S. cerevisiae deletion strains, locus YOL012C, strain htz1 0.913 | S. cerevisiae deletion strains, locus YOL147C, strain pex11, hits give low values 0.992 | S. cerevisiae deletion strains, locus YOR001W, strain rrp6, hits give low values 1 | S. cerevisiae deletion strains, locus YOR061W, strain CKA2, hits give low values 1.01 | S. cerevisiae deletion strains, locus YOR069W, strain VPS5, hits give low values 1.01 | S. cerevisiae deletion strains, locus YOR070C, strain gyp1, hits give low values 1.01 | S. cerevisiae deletion strains, locus YOR080W, strain dia2, hits give low values 1 | S. cerevisiae deletion strains, locus YOR083W, strain WHI5, hits give low values 0.988 | S. cerevisiae deletion strains, locus YOR106W, strain vam3, hits give low values 1 | S. cerevisiae deletion strains, locus YOR136W, strain idh2, hits give low values 0.988 | S. cerevisiae deletion strains, locus YOR144C, strain elg1, hits give low values 0.985 | S. cerevisiae deletion strains, locus YOR184W, strain ser1, hits give low values 0.982 | S. cerevisiae deletion strains, locus YOR231W, strain MKK1, hits give low values 0.955 | S. cerevisiae deletion strains, locus YOR265W, strain rbl2, hits give low values 0.997 | S. cerevisiae deletion strains, locus YOR270C, strain vph1, hits give low values 1.02 | S. cerevisiae deletion strains, locus YOR290C, strain snf2, hits give low values 0.996 | S. cerevisiae deletion strains, locus YOR316C, strain cot1, hits give low values 0.993 | S. cerevisiae deletion strains, locus YPL051W, strain arl3, hits give low values 0.992 | S. cerevisiae deletion strains, locus YPL055C, strain LGE1, hits give low values 1.02 | S. cerevisiae deletion strains, locus YPL078C, strain atp4, hits give low values 1.01 | S. cerevisiae deletion strains, locus YPL106C, strain sse1, hits give low values 0.996 | S. cerevisiae deletion strains, locus YPL240C, strain hsp82, hits give low values 1 | S. cerevisiae deletion strains, locus YPL241C, strain CIN2, hits give low values 1 | S. cerevisiae deletion strains, locus YPL256C, strain CLN2, hits give low values 0.959 | S. cerevisiae deletion strains, locus YPR119W, strain clb2, hits give low values 0.986 | S. cerevisiae deletion strains, locus YPR141C, strain kar3, hits give low values 0.984 | S. cerevisiae deletion strains, locus YPR163C, strain tif3, hits give low values 0.99 | S. cerevisiae deletion strains, locus YPR167C, strain met16, hits give low values 0.979 | S. cerevisiae deletion strains, strain wtn01, hits give low values 0.975 | S. cerevisiae strains, strain wild type, hits give low values 1
